Source: PubChem
FadD28 FP inh = inhibitors of Mycobacterium tuberculosis FadD28 bisubstrate binding; FadD28 bisubstrate probe binding, fluorescence polarization; inhibition, % at 12.5 µM; 360,000 compounds, 0.22% hits; AID 588549; in the data active = inhibition above about 8.5%, passing the limit was not always enough
TcdB inh = TcdB glycohydrolase inhibition; inhibition, % at 9.99 µM; 350,000 compounds, 0.24% hits; AID 652162; TcdB glycohydrolase enzymatic assay, plate reader; P18177; in the data active = inhibition above about 10%
PfHsp40 yeast = compounds rescuing yeast from Plasmodium falciparum HSP40 toxicity; S. cerevisiae expressing PfHsp40, growth rescue, ATP luminescence; growth rescue, % at 12.5 µM; 340,000 compounds, 0.68% hits; in the data active = growth rescue above about 28%, passing the limit was not always enough;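 note: yeast W303a lacking pdr1 and pdr3 grown in galactose medium; growth measured after three days at 30 °C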
Y pestis TopoI = Y. pestis Topo-I inhibition via cleavage products; 360,000 compounds, 0.064% hits; AID 504884; activity, % at 10 µM; Y. pestis Topo-I cleavage product accumulation, plate reader; in the data active = activity above about 50%, passing the limit was not always enough
Mtb BioA inh = inhibitors of Mycobacterium tuberculosis BioA enzyme; 360,000 compounds, 0.096% hits; purified M. tuberculosis BioA enzyme, plate reader; inhibition, % at 9.99 µM; AID 602481; in the data active = inhibition above about 40%
PrP UTR inh = inhibition of PrP 5' UTR reporter expression; inhibition, % (concentration not given with the values); 340,000 compounds, 0.35% hits; cell-based PrP 5' UTR mRNA reporter, plate reader; in the data active = inhibition above about 52%; note: 0 = median of the neutral control wells
Starred values were filed as active, the others as inactive; ? = inconclusive; nt = no result shown. Compounds with a hit are over-represented: about 1.2% of the library has one in this group of screens.

SMILES	FadD28 FP inh	TcdB inh	PfHsp40 yeast	Y pestis TopoI	Mtb BioA inh	PrP UTR inh
COc1ccc(N=N/C(=C\O)C(=O)c2cccs2)cc1	1	-1	478*	21	nt	-17
Cc1ccc(NC(=O)CSc2ccccn2)cc1S(=O)(=O)N1CCOCC1	-1	1	0	4	nt	-2
COc1cc2c(cc1/C=C/[N+](=O)[O-])OCO2	-2	-1	242*	0	-2	-29
C[C@H]1CN([C@@H](C)CO)C(=O)c2cc(C#CCN(C)C)cnc2O[C@H]1CN(C)Cc1cccc(C(=O)O)c1	nt	0	nt	nt	2	nt
CCC(=O)N1[C@H](CO)[C@H](c2ccc(-c3ccccc3OC)cc2)[C@H]1CNC(C)=O	nt	1	nt	nt	nt	nt
O=C(C[C@H]1CC[C@H]2[C@@H](COC[C@H](O)CN2C(=O)Cc2ccccc2)O1)NC1CCCC1	nt	-2	nt	nt	2	nt
CCCCCc1ccc(OCCCC[n+]2cccc(C)c2)c(CCCCC)c1	-7	4	95*	-2	nt	-12
COc1ccc(CN2CCCC(C(=O)N3CCCC3)C2)c(OC)c1OC (stereo not given)	-2	-1	nt	1	-1	nt
Cc1ccc(C)c2c1cc(C)c1nnc(SCC(=O)NCc3ccc4c(c3)OCO4)n12	-4	10*	0	24	nt	-8
C/C=C/c1ccc(O)c(OC)c1	-3	-8	-2	-2	0	-9
Nc1c(Cl)ncnc1NCCc1ccc(O)cc1	-6	11*	0	1	nt	-19
COc1ccc(S(=O)(=O)/N=C2/NC(=O)/C(=C/c3ccco3)S2)cc1	20*	-1	2	3	nt	-14
COCC#Cc1ccc2c(c1)O[C@@H](CN(C)C(=O)CC1CC1)[C@H](C)CN([C@@H](C)CO)S2(=O)=O	nt	13*	nt	nt	-1	nt
O=C(N/N=C/c1ccc([N+](=O)[O-])s1)c1ccccc1	-2	2	150*	2	-1	8
COc1ccccc1NC(=O)CSc1ccc(-c2ccccn2)nn1	0	4	-2	12	1	-17
N=c1n(Cc2ccccc2)c2ccccc2n1CC(O)c1ccco1 (stereo not given)	13*	nt	0	1	-11	-3
C[C@H](CO)N1C[C@H](C)[C@@H](CN(C)C(=O)Nc2ccc(F)cc2)Oc2c(NS(C)(=O)=O)cccc2C1=O	nt	0	nt	nt	-2	nt
C[C@@H]1CN([C@@H](C)CO)C(=O)c2ccccc2-c2ccccc2CO[C@@H]1CN(C)C(=O)c1ccccc1	nt	1	nt	nt	0	nt
COc1cc(-c2nc(=S)[nH][nH]2)cc(OC)c1OC	0	30*	1	-3	nt	-7
O=C(NCc1ccc(F)cc1)C(Cc1ccccc1)NS(=O)(=O)c1cccs1 (stereo not given)	25*	2	1	6	-1	-2
O=C(Nc1cccc(-c2nc3ccccc3s2)c1)C1=COCCO1	-5	nt	1	10	nt	-14
CCOC(=O)C1(CCc2ccccc2)CCN(C(=O)C2=C(C)OCCO2)CC1	-1	2	-1	23	nt	-38
CCNC(=O)Nc1ccc2c(c1)C(=O)N(C)[C@@H]1CC[C@@H](CC(=O)NCC3CCCCC3)O[C@@H]1CO2	nt	1	nt	nt	-4	nt
O=C(O)c1ccc(O)c(O)c1	-1	-21	0	-6	-1	-11
C#CCOCCOCCOCCNc1nc(N2CCN(C(=O)CCCCCCCCCCNC(=O)[C@@H](CCSC)n3cc(CCO)nn3)CC2)nc(N2CCN(C(=O)CCCCCCCCCCNC(=O)[C@H]([C@@H](C)CC)n3cc(CCCCN=C(N)N)nn3)CC2)n1	11*	nt	?	20	1	-1
SMILES	FadD28 FP inh	TcdB inh	PfHsp40 yeast	Y pestis TopoI	Mtb BioA inh	PrP UTR inh
Cc1[nH]n(-c2ccccc2)c(=O)c1C(c1ccccc1[N+](=O)[O-])C(C#N)C#N (stereo not given)	0	-9	1	-7	1	-8
Cc1cccnc1Nc1nc(-c2ccccc2)cs1	-3	-1	1	-14	0	-84
COc1cc2cc3c(N)c(C(=O)Nc4sc(C)c(C)c4C#N)sc3nc2cc1OC	11*	nt	0	3	0	-6
O=C(C[C@H]1CC[C@@H]2[C@H](COC[C@@H](O)CN2Cc2cc(F)cc(F)c2)O1)NCc1cccc(F)c1	nt	-1	nt	nt	-2	nt
O=[N+]([O-])c1cccc(C=NNc2ccccc2)c1	2	-5	?	-23	0	-36
O=C(c1ccncc1)N1C[C@@H]2[C@H](c3ccccc31)[C@@H](CO)N2C(=O)c1ccncc1	nt	0	nt	nt	-3	nt
Cc1ccc(S(=O)(=O)NN=C2C3CC4CC(C3)CC2C4)cc1	-1	1	0	9	nt	4
C[C@@H]1CN([C@H](C)CO)C(=O)c2cc(NS(C)(=O)=O)ccc2O[C@@H]1CN(C)S(=O)(=O)c1cccs1	nt	1	nt	nt	2	nt
CN(C)c1ccc(Cc2cc3c(O)ccc(O)c3cc(Cc3ccc(N(C)C)cc3)c2=O)cc1	11*	1	-1	-15	nt	-7
O=C(O)c1ccc(-c2ccc(O)c(F)c2)cc1	-1	18*	1	2	-3	0
